Structures can show the parent of a compound that is named as a salt.
Each compound was assayed on E18 rat cortical neuron-glia co-culture (assay: myelination (MBP fiber length per Olig2+ nucleus), % of 1 µM DAPT response (DMSO = 0) (% of DAPT); higher = more myelination, active = 50 or more). Details: 1 µM; treatment time: 8 days (DIV5-DIV13).
How it was run: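 Rat cortical co-cultures from E18 tissue were dissociated with papain and plated at 20,000 cells/well on 96-well plates coated with poly-d-lysine/laminin. From DIV5 to DIV13, library compounds were added at 1 or 5 µM in myelination medium. After fixation in 4 % paraformaldehyde, cultures were immunostained for MBP and Olig2 and counterstained with DAPI, and four 10X fields were analysed in each of duplicate wells. The myelination value is the length of continuous straight MBP fibers per Olig2+ nucleus, normalised so that 0.1 % DMSO is 0 and a 1 µM positive control is 100.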

myelination, inactive:
O=[N+]([O-])c1cccc2cn[nH]c12 [7-Nitroindazole] -9.77, CC1(C)O[C@@H]2[C@@H](CO[C@@]3(COS(N)(=O)=O)OC(C)(C)O[C@@H]23)O1 [Topiramate] -20.2, COc1cc2nc(N(C)CCCNC(=O)C3CCCO3)nc(N)c2cc1OC (centres undefined) [Alfuzosin] -57.9, CC[N+](C)(C)c1cccc(O)c1 [Edrophonium] -6.47, CC(C)n1c(/C=C/C(O)CC(O)CC(=O)O)c(-c2ccc(F)cc2)c2ccccc21 (centres undefined) [Fluvastatin] -15.7, Nc1nc(=O)[nH]cc1F [Flucytosine] -9.17, COCCOC(=O)C1=C(C)NC(C)=C(C(=O)OC(C)C)C1c1cccc([N+](=O)[O-])c1 (centres undefined) [Nimodipine] -18.6, NS(=O)(=O)c1cc2c(cc1Cl)NCNS2(=O)=O [Hydrochlorothiazide] -8.91, C=C1/C(=C\C=C2/CCC[C@]3(C)[C@@H]([C@H](C)CCCC(C)(C)O)CC[C@@H]23)C[C@@H](O)C[C@@H]1O [Calcitriol] -11.1, OCc1cccnc1 [Nicotinyl Alcohol] -10.3, COc1c(N2CCNC(C)C2)c(F)cc2c(=O)c(C(=O)O)cn(C3CC3)c12 (centres undefined) [Gatifloxacin] -17, Cc1nccn1CC1CCc2c(c3ccccc3n2C)C1=O (centres undefined) [Ondansetron] -25.6, COCC1=C(C(=O)OC(C)OC(=O)OC(C)C)N2C(=O)[C@@H](NC(=O)/C(=N\OC)c3csc(N)n3)[C@H]2SC1 (some centres undefined) [Cefpodoxime proxetil] -20.2, Clc1cccc(Cl)c1NC1=NCCN1 [Clonidine hydrochloride] -10.4, C[C@H]1C[C@@H]2[C@H]([C@@H](O)C[C@@]3(C)[C@H]2CC[C@]3(O)C(=O)CO)[C@@]2(C)C=CC(=O)C=C12 [Methylprednisolone] -0.665, CCOc1ccc2ccccc2c1C(=O)N[C@@H]1C(=O)N2[C@@H]1SC(C)(C)[C@@H]2C(=O)O [Nafcillin] 4.05, CC(C)(C(=O)c1cccnc1)c1cccnc1 [Metyrapone] -19.7, CC(=O)OCC(=O)[C@@]1(O)CC[C@H]2[C@@H]3CCC4=CC(=O)C=C[C@]4(C)[C@H]3[C@@H](O)C[C@@]21C [Prednisolone acetate] -5.64, NC[C@H](O)c1ccc(O)c(O)c1 [Norepinephrine] -41.6, Clc1ccccc1C(c1ccccc1)(c1ccccc1)n1ccnc1 [Clotrimazole] 7.64, O=C(O)COCCN1CCN(C(c2ccccc2)c2ccc(Cl)cc2)CC1 (centres undefined) [Virlix] -2.52, C[C@@H](O)[C@H]1C(=O)N2C(C(=O)O)=C(S[C@@H]3CN[C@H](C(=O)N(C)C)C3)[C@H](C)[C@H]12 [Meropenem] 2.11, CC(C)NCC(O)c1cc(O)cc(O)c1 (centres undefined) [Metaproterenol] -16.5, O=C(c1ccc(OCCN2CCCCC2)cc1)c1c(-c2ccc(O)cc2)sc2cc(O)ccc12 [Raloxifene] -12.3, CCCCCCNC(=O)n1cc(F)c(=O)[nH]c1=O [Carmofur] -30.6, O=C1NC(C(=O)O)CS1 (centres undefined) [2-oxothiazolidine-4-carboxylic acid] -34.3, C[C@]12CCC(=O)C=C1CC[C@@H]1[C@@H]2CC[C@@]2(C)[C@H]1CC[C@]2(O)C(=O)CO [Cortodoxone] -16.7, N#Cc1ccc(C(c2ccc(C#N)cc2)n2cncn2)cc1 [letrozole] -16.4, C[C@]12C[C@H](O)[C@H]3[C@@H](CCC4=CC(=O)CC[C@@]43C)[C@@H]1CC[C@@H]2C(=O)CO [Corticosterone] -7.15, OC(Cn1cncn1)(Cn1cncn1)c1ccc(F)cc1F [Fluconazole] 5.01, Cc1ncc([N+](=O)[O-])n1CC(C)O (centres undefined) [Secnidazole] -31.6, Oc1ncnc2[nH]ncc12 [Allopurinol] 6.93, Cn1c(=O)c2nc[nH]c2n(C)c1=O [Theophylline] -7.88, OC(CCN1CCCCC1)(c1ccccc1)C1CCCCC1 (centres undefined) [Trihexyphenidyl] -12.2, c1ccc(-c2ccc(C(c3ccccc3)n3ccnc3)cc2)cc1 (centres undefined) [Bifonazole] -18.8, NS(=O)(=O)Cc1noc2ccccc12 [Zonisamide] -33.9, CC[C@H](C)C(=O)O[C@H]1C[C@H](O)C=C2C=C[C@H](C)[C@H](CC[C@@H](O)C[C@@H](O)CC(=O)O)[C@H]21 [Pravastatin] 2.73, Nc1nc2ccc(OC(F)(F)F)cc2s1 [Riluzole] -26.1

myelination, 286:
O=c1[nH]c(=O)n([C@H]2C[C@H](O)[C@@H](CO)O2)cc1F [Floxuridine]

Source: the supplement of paper PMC4840960
